A short description of assay [1]: qHTS of pediatric cancer cell lines to identify multiple opportunities for drug repurposing: Primary screen for MG 63 (6-TG R) cells (AID 1347105). Further: nearly all actives have a fitted effect of over 50% in size. Further: potency means the concentration at half of the fitted maximal effect. The procedure, abridged: (§1)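 Plated cells (500-1,000 per well, growth media) were allowed to settle for 5 hours, treated with compound dilutions for 48 hours, then lysed with CellTiter-Glo for 15 min at room temperature before luminescence reading.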

Assay [2] can be described thus: qHTS of pediatric cancer cell lines to identify multiple opportunities for drug repurposing: Primary screen for control Hh wild type fibroblast cells (AID 1347106). Further: nearly all actives have a fitted effect of over 55% in size. Further: potency means the concentration at half of the fitted maximal effect. The method, boiled down: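 Cells (500-1,000/well) in growth media were settled 5 h at 37 degrees C, then given compounds for 48 h. Viability was read as CellTiter-Glo luminescence. Primary runs used MIPE at 11 points (0.78 nM-46 µM) and NPC at 8 points (0.59 nM-46 µM); follow-ups used 11 points.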

Assay [3] in a line: qHTS of pediatric cancer cell lines to identify multiple opportunities for drug repurposing: Primary screen for Rh41 cells (AID 1347108). Further: nearly all actives have a fitted effect of over 70% in size. Further: potency means the concentration at half of the fitted maximal effect. The method, boiled down: as §1
In general terms: Quantitative high-throughput screening tests each substance at several concentrations.

Assay [4] in a line: qHTS of pediatric cancer cell lines to identify multiple opportunities for drug repurposing: Confirmatory screen for NB1643 cells (AID 1347109). Further: nearly all actives have a fitted effect of over 45% in size. Further: potency means the concentration at half of the fitted maximal effect. The method, boiled down:
(§2)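 Cells (500-1,000/well) rested 5 h, then received compounds for 48 h; metabolically active cells were measured by CellTiter-Glo luminescence. Final concentrations spanned up to 46 µM (MIPE, 11-point) or 0.59 nM-46 µM (NPC, 8-point) in primary screens, 11-point in follow-ups.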

Assay [5] in a line: qHTS of pediatric cancer cell lines to identify multiple opportunities for drug repurposing: Confirmatory screen for A673 cells (AID 1347110).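 Further: cells exposed to compound for 48 h before the viability read; nearly all actives have a fitted effect of over 65% in size.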 Further: potency means the concentration at half of the fitted maximal effect. The method, boiled down:
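qHTS titration format: primary MIPE 0.78 nM-46 µM (11 pts), NPC 0.59 nM-46 µM; confirmation 11 pts. 48 h, CTG luminescence.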

Assay [6] in a line: qHTS of pediatric cancer cell lines to identify multiple opportunities for drug repurposing: Confirmatory screen for SK-N-MC cells (AID 1347111).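 Further: cells exposed to compound for 48 h before the readout; nearly all actives have a fitted effect of over 70% in size.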 Further: potency means the concentration at half of the fitted maximal effect. The procedure, abridged:
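Seed 500-1,000 cells/well; rest 5 h at 37 degrees C. Pin-transfer compounds, 11-point titration. Incubate 48 h. Add CellTiter-Glo, 15 min RT, read luminescence.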

Assay [7] in a line: qHTS of pediatric cancer cell lines to identify multiple opportunities for drug repurposing: Confirmatory screen for LAN-5 cells (AID 1347113). Further: nearly all actives have a fitted effect of over 65% in size. Further: potency means the concentration at half of the fitted maximal effect. The method, boiled down:
as §2

The nature of assay [8]: qHTS of pediatric cancer cell lines to identify multiple opportunities for drug repurposing: Confirmatory screen for BT-12 cells (AID 1347112). Further: nearly all actives have a fitted effect of over 55% in size. Further: potency means the concentration at half of the fitted maximal effect. The procedure, abridged:
as §2

Assay [9] in a line: qHTS of pediatric cancer cell lines to identify multiple opportunities for drug repurposing: Confirmatory screen for DAOY cells (AID 1347114). Further: nearly all actives have a fitted effect of over 65% in size. Further: potency means the concentration at half of the fitted maximal effect. The procedure, abridged: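 Viability measured as metabolically active cells via CellTiter-Glo luminescence following 48 hours of compound exposure, 11-point dilutions in confirmatory testing. 500-1,000 cells/well plated 5 hours before dosing; controls were DMSO and 2.3 µM bortezomib.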

The nature of assay [10]: qHTS of pediatric cancer cell lines to identify multiple opportunities for drug repurposing: Primary screen for Rh30 cells (AID 1347107). Further: series mostly up to about 46 µM; nearly all actives have a fitted effect of over 75% in size. The procedure, abridged:
as §2

Records with an inconclusive call do not appear. The source made the active and inactive calls. The call rests on the fitted dose curve; in most records, active means well fitted curve in the direction sought with a large enough effect; inconclusive means small, poorly fitted or top-dose-only effect, or another doubt; inactive means no such curve, though single readings can be large; an effect the other way counts as inactive or inconclusive.

`Cc1c(CN2CCN(S(C)(=O)=O)CC2)sc2c(N3CCOCC3)nc(-c3cnc(N)nc3)nc12`: the Potency in [1] was 0.0372 µM (active); in assay [2], 0.209 µM (active); in assay [3], 0.148 µM (active); in assay [4], 1.31 µM (active); in assay [5] it was 1.85 µM (active); in assay [6], 0.827 µM (active). Moreover, the Potency in assay [7] was 1.31 µM (active).

On to `Cc1ccc(-c2ncn(-c3ccc(Nc4nccc(-c5cccc(N6CCOCC6)c5)n4)cc3)n2)cn1`, for which the Potency in assay [1] is 0.0935 µM (active); in assay [2], 0.166 µM (active); in assay [3], 0.132 µM (active); in assay [4] it was 0.107 µM (active); in assay [5], 0.17 µM (active); in assay [6] it was 0.12 µM (active). The Potency in assay [8] is 0.214 µM (active); in [7] it was 0.0955 µM (active); in assay [9], 0.24 µM (active).

As for `COCCOc1ccc2c(c1)ncn2-c1ccc2cccc(N3CCC(N)CC3)c2n1`, the Potency was 29.6 µM (active) in assay [1] and 23.5 µM (active) in assay [3]. Moreover, the Potency result in [2] is “inactive”.

As to `O=C(O)C1(Cc2cccc(Nc3nccs3)n2)CCC(Oc2cccc(Cl)c2F)CC1` (stereo not drawn), the Potency in assay [1] was 18.7 µM (active). Besides, the Potency entry in assay [2] and in assay [3] was “inactive” each time.

For the compound `NC1(Cc2ccc(Cl)cc2)CCN(c2ncnc3[nH]ccc23)CC1`, the Potency in assay [1] was 14.8 µM (active); in [3], 3.32 µM (active). The Potency entry in assay [2] is “inactive”.

Regarding `CC(C)[C@H](C(=O)Nc1ccc(C(=O)NO)cc1)c1ccccc1`, the Potency in [1] is 2.96 µM (active); in assay [2], 16.6 µM (active); in assay [3], 1.18 µM (active); in [4] it was 0.585 µM (active); in assay [5], 1.04 µM (active); in assay [6], 0.465 µM (active). The results for the Potency in assay [8], in assay [7] and in assay [9] were 9.27 µM (active), 0.827 µM (active) and 2.33 µM (active), respectively.

With `Cc1[nH]c2ccccc2c1CCNCc1ccc(C=CC(=O)NO)cc1`, the Potency in assay [1] is 0.469 µM (active); in assay [2], 1.87 µM (active); in [3] it was 0.235 µM (active); in [4], 0.117 µM (active); in assay [5] it was 0.329 µM (active); in assay [6], 0.0827 µM (active). For the same compound, the values for the Potency in assay [8] and in assay [7] were 0.737 µM (active) and 0.261 µM (active), respectively.

In the case of `COc1cccc2nc(-c3cccs3)nc(NN3C(=O)C=C(C)C3=O)c12`, the Potency in assay [1] was 2.96 µM (active); in [3], 2.35 µM (active); in [4] it was 0.657 µM (active); in [5], 5.22 µM (active); in assay [6], 0.657 µM (active); in [8], 10.4 µM (active). Moreover, the Potency in assay [7] is 0.657 µM (active); in assay [9] it was 5.22 µM (active). The Potency entry in [2] was “inactive”.

On to `Cc1c(Cn2c(C)nc3c(C(=O)O)cc(N4CCOCC4)cc32)cccc1C(F)(F)F`, for which the figures for the Potency in assay [1] and in assay [3] were 2.96 µM (active) and 7.43 µM (active), respectively. Besides, the Potency result in assay [2], in assay [4], in assay [5] and in assay [8] was “inactive” throughout.

For `CC(C)(C)c1cc(C(C)(C)C)c(NC(=O)c2c[nH]c3ccccc3c2=O)cc1O`, the Potency entry in [1], in assay [2] and in assay [10] was “inactive” each time. In addition, the Potency in assay [6] was 14.7 µM (active); in assay [9] it was 18.5 µM (active).

Consider `Cc1cnc(Nc2ccc(F)cc2Cl)nc1-c1c[nH]c(C(=O)N[C@H](CO)c2cccc(Cl)c2)c1`, for which the Potency was 29.6 µM (active) in [1], 18.7 µM (active) in assay [3], 0.827 µM (active) in [5] and 23.3 µM (active) in assay [9]. Besides, the Potency result in assay [2], in [6] and in assay [7] was “inactive” throughout.

Turning to `O=C(O)c1ccc2c(c1)nc(Nc1cccc(Cl)c1)c1ccncc12`, the Potency in [1] is 3.72 µM (active); in assay [3], 14.8 µM (active). The Potency result in assay [2] is “inactive”.

For the compound `CCc1cc2c(cc1N1CCC(N3CCOCC3)CC1)C(C)(C)c1[nH]c3cc(C#N)ccc3c1C2=O`, the Potency result in [1], in [2] and in assay [3] was “inactive” throughout.

Consider `CCC(=C(c1ccccc1)c1ccc(OCCN(C)C)cc1)c1ccccc1`, for which the Potency entry in assay [1], in [2] and in [10] was “inactive” each time. Also, the Potency in assay [6] is 23.3 µM (active).

On to `CC(=O)OCC(=O)[C@@]1(O)[C@H](C)C[C@H]2[C@@H]3C=C(C)C4=Cc5c(cnn5-c5ccccc5)C[C@]4(C)[C@@H]3[C@@H](O)C[C@@]21C`, for which the Potency in assay [1] is 18.7 µM (active); in assay [3] it was 18.7 µM (active); in [4] it was 10.4 µM (active); in assay [5], 13.1 µM (active); in assay [6] it was 2.93 µM (active); in assay [8] it was 32.9 µM (active). Moreover, the figures for the Potency in assay [7] and in [9] were 13.1 µM (active) and 18.5 µM (active), respectively. Also, the Potency entry in assay [2] was “inactive”.

On to `COc1ccc(C=Cc2cc(OC)c(OC)c(OC)c2)cc1O`, for which the Potency result in assay [1], in assay [2] and in [10] was “inactive” each time. Also, the Potency is 0.0185 µM (active) in assay [5], 0.0165 µM (active) in assay [6], 0.0522 µM (active) in assay [7] and 0.0737 µM (active) in assay [9].

In the case of `Cc1cc(Nc2nc(N[C@@H](C)c3ccc(F)cc3)c(C#N)cc2F)n[nH]1`, the Potency in assay [1] was 3.72 µM (active); in assay [2], 14.8 µM (active); in assay [3] it was 5.9 µM (active).

In the case of `COc1cc(=C2C=c3ccccc3=N2)[nH]c1=Cc1[nH]c(C)cc1C`, the Potency is 11.8 µM (active) in [1]; 10.5 µM (active) in [2]; 5.9 µM (active) in assay [3]; 14.7 µM (active) in [4]; 2.19 µM (active) in assay [5]; 11.7 µM (active) in assay [6]. The Potency is 26.1 µM (active) in [8] and 10.4 µM (active) in assay [7].

In the case of `CCOC(=O)C1=C(C)NC2=C(C(=O)CC(C)(C)C2)C1c1ccc(-c2ccccc2)cc1` (stereo not drawn), the Potency is 14.8 µM (active) in assay [1] and 18.7 µM (active) in [3]. The Potency entry in [2] was “inactive”.

For the compound `CC(C)=CCCC(C)=CCCC(C)=CCSc1ccccc1C(=O)O`, the values for the Potency in assay [1], in [2] and in assay [3] were 3.72 µM (active), 8.33 µM (active) and 4.69 µM (active), respectively.

With `COc1cc(Nc2ncc(F)c(Nc3ccc4c(n3)N(COP(=O)(O)O)C(=O)C(C)(C)O4)n2)cc(OC)c1OC`, the Potency was 0.935 µM (active) in assay [1]; 3.72 µM (active) in [3]; 5.85 µM (active) in assay [4]; 7.37 µM (active) in [5]; 11.7 µM (active) in [6]; 10.4 µM (active) in assay [7]. Also, the Potency in assay [9] is 3.69 µM (active). For the same compound, the Potency result in [2] is “inactive”.

For the compound `CN(C)CC(C)(C)CNc1nn2c(-c3ccccc3)nnc2cc1C1CCC1`, the Potency was 2.96 µM (active) in [1] and 20.8 µM (active) in assay [6]. Besides, the Potency entry in assay [2], in assay [10], in assay [4], in [8], in assay [7] and in [9] was “inactive” in each case.
